NRP1-CendR mod: NRP-1/CendR interaction modulation | O14786 | FAM-RPARPAR peptide binding to NRP-1, fluorescence polarization | inhibition, % at 25 µM | actives 0.85% (n = 360,000) | AID 602438;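 active means inhibition or corrected inhibition above about 18%, plus a signal ratio from 0.5 to 1.5, limit read from the data, passing the limit was not always enough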
HGIII-sPLA2 inh: Blocks human group III sPLA2 activity. Q9NZ20. QFRET BODIPY PC-A2 liposome hydrolysis, fluorescence. inhibition, % at 12.2 µM. actives 0.56% (n = 370,000);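 active means inhibition above mean plus 3 SD of compounds lying within the high and low control bounds, cut at about 19% in these data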
ADAM17 inh: ADAM17 inhibition, QFRET primary screen; recombinant ADAM17, EDANS/DABCYL FRET peptide cleavage; inhibition, % at 6.95 µM; actives 0.83% (n = 370,000);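 active means inhibition above the mean of compounds lying between control limits plus 3 SD, set per campaign, cut at about 8.5% in these data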
KLK7 zymogen act: activates the human kallikrein-7 zymogen; P49862; activation, % at 7 µM; AID 652039; purified proKLK7, EDANS-DABCYL substrate fluorescence; 100% is mature enzyme control, 0% vehicle; actives 0.9% (n = 370,000);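 active means activation above the mean of all tested compounds plus 3 SD, computed per campaign excluding outliers beyond control limits, cut at about 13% in these data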
Target sequence (P49862 whole entry, looked up): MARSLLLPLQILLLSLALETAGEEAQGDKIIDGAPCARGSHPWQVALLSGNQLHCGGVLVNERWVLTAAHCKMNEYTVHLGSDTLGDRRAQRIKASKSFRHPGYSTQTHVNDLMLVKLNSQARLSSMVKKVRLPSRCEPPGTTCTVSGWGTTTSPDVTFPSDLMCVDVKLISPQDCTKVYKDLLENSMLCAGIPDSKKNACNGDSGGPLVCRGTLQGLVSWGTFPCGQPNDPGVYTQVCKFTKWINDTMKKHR
ADAM10 inh: inhibits human ADAM10 | O14672 | recombinant ADAM10, EDANS/DABCYL FRET peptide cleavage, 3 h | inhibition, % at 7 µM | actives 0.62% (n = 370,000) | AID 720582;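 active means inhibition above a per-campaign cutoff equal to the mean of compounds falling between control-based bounds plus 3 SD, cut at about 20% in these data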
proKLK7 act conf: confirmation of human kallikrein-7 zymogen activators; purified proKLK7, EDANS-DABCYL substrate fluorescence; scaled: vehicle 0, mature enzyme 100; activation, % at 7 µM; actives 68% (n = 3,200); shares compounds with KLK7 zymogen act; AID 686949;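 active means activation, as change over the incubation, above the mean of all tested compounds plus 3 SD, cut at about 13% in these data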
EDANS-DABCYL int: fluorescence interference counter-screen for KLK7 activators; shares compounds with KLK7 zymogen act; EDANS-DABCYL substrate fluorescence interference, no enzyme, 4 h; solvent 0%, active enzyme control 100%; activation, % at 7 µM; actives 80% (n = 3,200); AID 686952;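 active means activation above the all-compound mean plus 3 SD, ignoring values outside control-based bounds, cut at about 4.8% in these data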;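 further: value is the 4 h activation minus the activation read at time zero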
EDANS interf: counter-screen for kallikrein-7 activators: EDANS-DABCYL interference, dose response; EC50, µM; actives 20% (n = 250); shares compounds with KLK7 zymogen act; EDANS-DABCYL peptide fluorescence interference, no enzyme;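 active means compounds that raise the fluorescence signal in this interference counterscreen, with EC50 at or below 10 µM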;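 further: intact quenched peptide substrate alone read at 355 nm excitation and 520 nm emission; signal is fluorescence gain from T0 to T4 after four hours at room temperature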
Large screens that a line does not name were inactive (follow-up assays come after a bar, where shown). Rows were chosen to be rich in hits. Some 3.4% of all compounds tested hit in one or more screens of this group.

CCc1cc(=O)oc2cc(C)cc(OCC(=O)N3CCC(C(=O)O)CC3)c12	KLK7 zymogen act 16 | proKLK7 act conf 19 | EDANS-DABCYL int 19
Cn1c(/C=C/c2ccccc2)nc2ccccc21	none
CCOC(=O)[C@]12CCCCC/C=C\1N(CCc1ccc(Cl)cc1)C(=O)[C@H]2CC(=O)N1CCN(C(=O)C2CC2)CC1	none (no result: NRP1-CendR mod)
CCCN1CC(=O)N2[C@H](C[C@@]3(n4ccc5ccccc54)c4ccccc4N(S(=O)(=O)c4ccccc4)[C@@H]23)C1=O	none (no result: NRP1-CendR mod)
Cc1cc(=O)oc2cc3c(cc12)OCO3	KLK7 zymogen act 36 | proKLK7 act conf 67 | EDANS-DABCYL int 74
CN(Cc1ccccc1)C(=O)OCc1cn(Cc2cccc(Cl)c2)nn1	none (no result: NRP1-CendR mod)
N#Cc1c(N)n(CCNC(=O)c2ccccc2)c2nc3ccccc3nc12	KLK7 zymogen act 42 | proKLK7 act conf 68 | EDANS-DABCYL int 59
COc1ccc(-c2coc3c(CN4CCOCC4)c(O)ccc3c2=O)cc1	KLK7 zymogen act 52 | proKLK7 act conf 50 | EDANS-DABCYL int 56
C#CCOc1ccc(C2C3=C(COC3=O)Nc3cc4c(cc32)OCO4)cc1OC (stereo unspecified)	KLK7 zymogen act 68.5 | proKLK7 act conf inactive | EDANS-DABCYL int inactive
O=C(c1cnn2c(C(F)(F)F)cc(-c3cccs3)nc12)N1CCN(C(c2ccccc2)c2ccccc2)CC1	none
COc1ccccc1-c1coc2cc(OC(=O)N3CCOCC3)ccc2c1=O	none
O=C(O)c1ccc2nc(-c3ccccc3)sc2c1	none
CCOc1c2ccc(C(=O)NCc3ccc4c(c3)OCO4)cc2nn1CCOC	NRP1-CendR mod 18, KLK7 zymogen act 13 | proKLK7 act conf inactive | EDANS-DABCYL int inactive
C=CCn1c(COc2ccc(Cl)cc2)nnc1SCC(=O)c1ccccc1	none (no result: NRP1-CendR mod)
O=C(CNS(=O)(=O)c1cc2ccccc2s1)N1CCN(c2ccccn2)CC1	none (no result: NRP1-CendR mod)
O=C(CN1CCN(C2CCCCC2)CC1)c1ccc2cc[nH]c2c1	KLK7 zymogen act 21.9 | proKLK7 act conf 19.9 | EDANS-DABCYL int 19.9
CN(C)c1ccc(CN(CC2CCCO2)C(=O)c2cc3ccccc3o2)cc1 (stereo unspecified)	none
Cc1cc(C)c2c(N)c(C(=O)NN3CC(=O)N(c4ccccc4F)CC3=O)sc2n1	KLK7 zymogen act 112 | proKLK7 act conf 40 | EDANS-DABCYL int 42
CCN1C(=O)c2cccc3c(S(=O)(=O)N4CCNCC4)ccc1c23	KLK7 zymogen act 171.0 | proKLK7 act conf 57.0 | EDANS-DABCYL int 67.6
CCn1cc(C2C(C(=O)Nc3ccc(Br)cn3)=C(C)NC3=C2C(=O)CCC3)c(C)n1 (stereo unspecified)	KLK7 zymogen act 16 | proKLK7 act conf 17 | EDANS-DABCYL int 17
CCOC(=O)[C@]12CCCCC/C=C\1N(CCc1ccc(Cl)cc1)C(=O)[C@H]2CC(=O)N1CCC(c2ccccc2)CC1	none (no result: NRP1-CendR mod)
O=C(CN(CCc1ccccc1)S(=O)(=O)c1ccccc1)N1CCOCC1	none (no result: NRP1-CendR mod)
COC(=O)C1=C(C)Nc2nnnn2C1c1cccnc1 (stereo unspecified)	none
Cc1nc2[nH]c(=O)c3c(n2n1)NC1=C(C(=O)CC(C)(C)C1)C3c1ccccc1 (stereo unspecified)	KLK7 zymogen act 47 | proKLK7 act conf inactive | EDANS-DABCYL int 11
O=C(O)CCc1nn2cc(-c3ccccc3)nc2[nH]c1=O	KLK7 zymogen act 56 | proKLK7 act conf 72 | EDANS-DABCYL int 81
COc1ccc(C2C3=C(CCCC3=O)N(CC(=O)O)C3=C2C(=O)CCC3)cc1Cl	KLK7 zymogen act 27 | proKLK7 act conf 26 | EDANS-DABCYL int 34
O=C(Nc1nc(-c2cccs2)cs1)c1ccc(S(=O)(=O)N2CCCC2)cc1	none
O=C(NCCCN1CCOCC1)c1cc(-c2ccco2)nc2ccccc12	KLK7 zymogen act 62.5 | proKLK7 act conf 17.7 | EDANS-DABCYL int 30.2
C=CCNC(=S)NNC(=O)c1cccn(Cc2cccc(Cl)c2)c1=O	KLK7 zymogen act 27 | proKLK7 act conf 42 | EDANS-DABCYL int 44
CC(C)n1c(=N)c(C(=O)NCCc2ccccc2)cc2c(=O)n3ccccc3nc21	KLK7 zymogen act 134 | proKLK7 act conf inactive | EDANS-DABCYL int inactive
Cc1ccc(CNc2ccc3c(c2)OCO3)cc1	none (no result: HGIII-sPLA2 inh, ADAM17 inh, KLK7 zymogen act, ADAM10 inh)
COc1ccc(CCC(N)=O)cc1OC	none
CC(C)CN1C[C@@H]2CSCCS(=O)(=O)N2C1=O	none (no result: NRP1-CendR mod)
N#Cc1ccc2c(c1)nc1ccccn12	KLK7 zymogen act 21.4 | proKLK7 act conf 27.4 | EDANS-DABCYL int 23.2 | EDANS interf inactive
C=CCNC(=S)NNC(=O)c1cccn(Cc2ccc(Cl)cc2)c1=O	KLK7 zymogen act 27 | proKLK7 act conf 39 | EDANS-DABCYL int 47
N#Cc1ccc(/C=C2\CC3(OC(=O)C4CCCC4)CCCN2C3)cc1 (stereo unspecified)	none (no result: NRP1-CendR mod)
COc1ccc(NC(=O)c2cc(-c3ccco3)nc3ccccc23)cc1	KLK7 zymogen act 14.6 | proKLK7 act conf 14.0 | EDANS-DABCYL int 20.5
c1ccc(Cn2c(-c3ccccc3)nc3nc4ccccc4nc32)cc1	none
Cc1cc(=O)oc2cc(OC(C)C)ccc12	none
O=C(CN1C(=O)NC2(CCCCC2)C1=O)Oc1ccc2c(C(F)(F)F)cc(=O)oc2c1	KLK7 zymogen act 63.4 | proKLK7 act conf 60.7 | EDANS-DABCYL int 65.7
O=c1ccc2c(-c3ccccc3)c3ccc(O)cc3oc-2c1	KLK7 zymogen act 25 | proKLK7 act conf 49 | EDANS-DABCYL int 51
COc1cccc(C(CC2=CCCCC2)NC(=O)C(F)(F)F)c1 (stereo unspecified)	none (no result: NRP1-CendR mod)
CCCCNC(=O)C[C@@H]1C(=O)N2CCCC3=C2[C@@]1(C(=O)OCC)CCC3	none (no result: NRP1-CendR mod)
O=c1oc2ccccc2cc1-c1ccc(O)cc1O	none
CN(C)/C=N/c1nc2nccc(-c3ccc(Cl)cc3)n2n1	KLK7 zymogen act 18.0 | proKLK7 act conf 65.8 | EDANS-DABCYL int 68.8
O=C(CCc1nc(-c2ccc(Cl)cc2)no1)NC1CCCCC1	none
Nc1cc2sc(-c3ccc(C(=O)O)cc3)nc2cc1Cl	KLK7 zymogen act 50.9 | proKLK7 act conf 68.0 | EDANS-DABCYL int 74.8
O=C(NCc1ccc(Cl)cc1)C1C2C=CC3(CN(Cc4ccccc4)C(=O)C13)O2 (stereo unspecified)	none (no result: NRP1-CendR mod)
